High-throughput results (PubChem)
The list is not random: actives were taken first. Their share in the collection is about 21%.
D3 ag = agonists of human D3 dopamine receptor; P35462; D3R DiscoveRx beta-arrestin cells, luminescence, 90 min; max activation, %; 410,000 tested, 0.58% active; AID 652048; in the data active = max activation above about 30%; also: 0% is about no effect
Target sequence (P35462 whole entry, looked up): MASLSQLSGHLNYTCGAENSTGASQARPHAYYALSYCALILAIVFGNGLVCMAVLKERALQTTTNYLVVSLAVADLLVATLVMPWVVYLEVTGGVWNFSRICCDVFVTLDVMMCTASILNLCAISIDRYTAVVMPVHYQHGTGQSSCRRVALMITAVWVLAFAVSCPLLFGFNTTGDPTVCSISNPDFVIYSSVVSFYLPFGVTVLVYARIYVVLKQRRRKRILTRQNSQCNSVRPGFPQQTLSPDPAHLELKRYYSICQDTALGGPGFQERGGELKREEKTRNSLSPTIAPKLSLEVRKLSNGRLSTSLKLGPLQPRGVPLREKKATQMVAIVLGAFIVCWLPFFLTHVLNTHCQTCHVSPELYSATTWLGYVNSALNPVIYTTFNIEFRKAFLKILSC
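Agonist-mode cell screen: cells plated at 1500/well and incubated overnight at 37 °C, then exposed to library compounds for 90 min at 37 °C. Detection reagent was added for 30–60 min at room temperature, and luminescence was read.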
DT40 TDP1 CPT = growth inhibition of DT40 Tdp1-/-;hTDP1 cells with camptothecin (screen for TDP1 inhibitors). chicken DT40 Tdp1-/-;hTDP1 cells + 20 nM CPT, ATP luminescence, 48 h. Potency, µM (top dose mostly 46.2 µM), without a hit: at the highest dose activity change, negative = growth inhibition, most hits filed as inhibitors. 420,000 tested, 12% active; also: potency is read from the fitted curve at half-maximal effect; % is scaled to controls: 0 for no effect and ±100 for the full control effect; nearly all actives have a fitted effect of over 55% in size
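Cell growth measured by CellTiter-Glo luminescence after a minimum 48 h, 37 C compound exposure with 20 nM CPT in Tdp1-knockout DT40 cells stably expressing hTDP1, seeded 400/well; qHTS titration format.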
IL1B secr inh = blocks inflammasome-driven IL-1 beta release | THP-1 LPS/ATP IL-1B secretion, AlphaLISA, 16 h; hits give low values | activity change, % at 57.5 µM | 360,000 tested, 4.7% active | AID 743279; in the data active = activity change below about -50%; inconclusive = mostly about -30% to -49%; also: % is scaled to controls: 0 for no effect and ±100 for the full control effect
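THP-1 cells pretreated 1 hr with compounds (up to 57.5 uM final), then stimulated with LPS (250 ng/mL final) plus ATP (1.25 mM final); secreted IL-1B measured by AlphaLISA after 16 hr, decreased signal indicating inhibition.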
TDP1 cell noCPT = qHTS for Inhibitors of human tyrosyl-DNA phosphodiesterase 1 (TDP1): qHTS in cells in absence of CPT; DT40 Tdp1-/- hTDP1 cells, no CPT, ATP luminescence, 48 h; Potency, µM (top dose mostly 46.2 µM), inactives show top-dose activity change, negative = growth inhibition, hits mostly inhibitors; 420,000 tested, 15% active; AID 686978, 2013; also: potency is read from the fitted curve at half-maximal effect; % is scaled to controls: 0 for no effect and ±100 for the full control effect; nearly all actives have a fitted effect of over 55% in size
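Growth of hTDP1-complemented DT40 Tdp1-knockout cells is measured by ATP luminescence after at least 48 hr compound exposure at 37 °C, with DMSO substituting for the 20 nM CPT used in the parallel screen.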
ClpP mod = qHTS Assay for Activators of ClpP; 340,000 tested, 1.9% active; Potency, µM (top dose mostly 57.5 µM), without a hit: top-dose activity change, negative = active; purified B. subtilis ClpP, FRET peptide cleavage, 20 min; AID 651965, 2013; ATP-dependent Clp protease proteolytic subunit (Bacillus subtilis (strain 168)), P80244; active = well fitted falling curve with a large enough effect; inconclusive = small, poorly fitted or top-dose-only effect; inactive = no such curve, though single readings can be large or run the other way; also: potency is read from the fitted curve at half-maximal effect; the source files actives as falling curves though it sought activators and does not explain the sign; nearly all actives have a fitted effect of over 65% in size
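Purified B. subtilis ClpP, 10 microg/mL final in Tris/HCl pH8 with KCl, BSA, glycerol and Tween-20, cleaved an Abz/nitrotyrosine-quenched decapeptide. Fluorescence (ex 320, em 430) was read at 0 and 20 min at room temperature. Delta was normalized to 5.8 microM ADEP and DMSO/no-enzyme controls.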
D3 antag = blocks the human D3 dopamine receptor; D3R cells, DiscoveRx beta-arrestin luminescence, antagonist mode; hits give low values; max response, negative = inhibition, %; 360,000 tested, 2.5% active; AID 652054; in the data active = max response below about -50%; inconclusive = no clear call, values can overlap the other calls; also: % is scaled to controls: 0 for no effect and ±100 for the full control effect
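Cells plated overnight at 1500 cells/well, then exposed to library compounds with dopamine controls for 90 minutes at 37 degrees C. DiscoveRx reagent added for 30–60 minutes at room temperature; luminescence read, quantitative HTS format.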
Starred values were filed as active, the others as inactive; ? = inconclusive; . = not tested or not shown. Unless noted, calls follow the shape of the dose curve; as a rule, active = well fitted inhibition curve with a large enough effect; inconclusive = small, poorly fitted or top-dose-only effect; inactive = flat fitted curve, though single readings scatter.

SMILES	D3 ag	DT40 TDP1 CPT	IL1B secr inh	TDP1 cell noCPT	ClpP mod	D3 antag
CCOc1ccc(NC(=O)c2cc([N+](=O)[O-])ccc2N2CCOCC2)cc1	-6	?	3	?	-2%	-14
CN(C)c1ccc(C(=O)Nc2c(C(=O)NC(C)(C)C)oc3ccccc23)cc1	-11	?	.	?	?	.
O=S(CC(O)(c1ccccc1)c1ccccc1)CC(O)(c1ccccc1)c1ccccc1	-13	18µM*	-10	18µM*	-3%	0
COCCNC(=O)Cn1c(=O)c2cccn2c2ccc(F)cc21	11	4%	.	-4%	?	.
COc1cc(S(=O)(=O)Nc2ccc(C)cc2)ccc1N=Cc1c(C)c(C#N)c(=O)n(C)c1O	-7	?	1	13µM*	.	0
Cc1cccc(Cn2cnc3c(nnn3Cc3ccc(Cl)cc3)c2=O)c1	11	?	0	16µM*	1%	23
Cc1ccccc1NS(=O)(=O)c1ccc2[nH]cc(C(=O)NC(C)c3ccccc3)c(=O)c2c1 (centres undefined)	4	?	.	?	-22%	.
CC1=C(C(=O)OC2CCCCCC2)C(c2ccc(Cl)cc2Cl)CC(=O)N1 (centres undefined)	0	15µM*	.	16µM*	-1%	.
Cc1nnc(SCC(=O)Nc2ccccc2)[nH]c1=O	8	-1%	-6	-10%	-1%	-9
Cc1ccc(Cl)cc1-c1cc(C(=O)N2CCc3ccccc3C2)[nH]n1	-15	16µM*	?	?	-3%	0
CC(=O)n1cc(C2CC(=O)OC3=C2CC(=O)C(C)(C)C3)c2ccccc21 (centres undefined)	-5	?	20	?	1%	-20
O=C(C1CCC1)N1CCc2cc(S(=O)(=O)N3CCCCC3)ccc21	-1	?	7	?	0%	-1
CCCC[C@@H]1C=C(C(=O)O)[C@H](c2ccc(C#N)cc2)N1S(=O)(=O)c1ccc(C)cc1	8	19%	24	-4%	1%	3
Cc1ccc(NCCCn2cnc(C(=O)Nc3ccc(C)c(C)c3)n2)cc1C	-6	-26%	-6	-25%	2%	6
O=c1[nH]c(NCCO)nc2c1C1(CCCCC1)Cc1ccccc1-2	-11	?	0	?	32µM*	11
O=C(Nc1ccc(N2CCC(c3ccccc3)C2)c(C(=O)O)c1)c1ccc(Cl)cc1 (centres undefined)	-5	?	.	?	0%	.
O=C(CSc1cn(CC(=O)N2CCCCCC2)c2ccccc12)Nc1ccccc1F	10	?	.	?	-7%	.
COc1cc2c(c(OC)c1OC)-c1ccc(SC)c(=O)cc1C(NC(=O)C(F)(F)F)CC2 (centres undefined)	-5	0.092µM*	45	0.018µM*	-1%	-14
CN(C)CC(CCC(CN(C)C)C(O)(c1ccccc1)c1ccccc1)C(O)(c1ccccc1)c1ccccc1 (centres undefined)	-8	23µM*	-85*	18µM*	.	?
CN(C)c1ccc(-c2nc(N(C)C)c3ccccc3n2)cc1	.	?	.	23µM*	.	.
Cn1c(Cc2nc(-c3cnccn3)no2)nnc1SCC(=O)Nc1ccccc1	-12	0%	46	-11%	.	-26
O=C(NC(=S)Nc1ccccc1O)c1ccc(-c2ccc(Cl)cc2)o1	-15	23µM*	-1	16µM*	-12%	-16
O=c1c2cc3c(cc2nc2sc(Nc4ccccc4)nn12)OCO3	0	3%	.	?	-5%	.
CCCCn1c(N)c(N(CCOC)C(=O)CN(C)CC(=O)Nc2ccc(Cl)c(Cl)c2)c(=O)[nH]c1=O	-6	18µM*	?	?	-4%	-13
COc1ccccc1Nc1cc2cc(Br)ccc2c(=O)[nH]1	3	2.6µM*	79	5.2µM*	-5%	-8
